Experimental findings from PubChem BioAssay AID1851 (National Center for Advancing Translational Sciences (NCATS), 2009) are described below.

Molecules are shown by their SMILES. Among all 16,000 compounds or so, about 5,100 (32%) were called active. Roughly 25% stayed inconclusive and do not appear here. The list shows a part of the results. A number with no mark means an inactive call. Calls follow the shape of the dose curve; as a rule, active = well fitted curve in the direction sought with a large enough effect; inconclusive = small, poorly fitted or top-dose-only effect, or effect the other way; inactive = no such curve, though single readings can be large or run the other way.
% is scaled to controls: 0 for no effect and ±100 for the full control effect.

The target of the assay is Cytochrome P450 3A4 (Homo sapiens) (UniProt P08684). Put plainly: Cytochrome panel assay with activity outcomes. The note with it: recombinant CYP, pro-luciferin dealkylation, luminescence, p450-cyp3a4; series mostly up to 57.1 µM; activity, negative = inhibition: at the top concentration.
Chain of Cytochrome P450 3A4 (Homo sapiens) (P08684 whole entry, looked up): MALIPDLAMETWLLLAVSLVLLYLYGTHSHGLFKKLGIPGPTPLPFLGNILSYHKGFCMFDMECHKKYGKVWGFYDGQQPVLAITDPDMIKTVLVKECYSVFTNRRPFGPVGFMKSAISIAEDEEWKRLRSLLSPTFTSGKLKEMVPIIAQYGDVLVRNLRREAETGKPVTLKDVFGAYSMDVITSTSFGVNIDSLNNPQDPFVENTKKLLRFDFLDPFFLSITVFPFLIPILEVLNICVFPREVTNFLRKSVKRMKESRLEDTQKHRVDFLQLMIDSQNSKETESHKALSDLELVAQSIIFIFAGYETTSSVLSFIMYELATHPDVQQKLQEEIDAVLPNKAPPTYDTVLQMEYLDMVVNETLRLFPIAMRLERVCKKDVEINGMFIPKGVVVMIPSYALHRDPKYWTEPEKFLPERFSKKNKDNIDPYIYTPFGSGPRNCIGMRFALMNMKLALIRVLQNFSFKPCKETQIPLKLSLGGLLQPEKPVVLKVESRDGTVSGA
With `COc1cccc(-c2cncnc2N(C)Cc2ccco2)c1`, the AC50 is 2.51 µM (active).

For the molecule `COC(=O)c1cc(Br)c(=O)n(CCN2CCCC2)c1`, the activity, negative = inhibition was 8.19% [at 2.29 µM].

`CCCC[C@@H]1C[C@H]1C(NC(=O)c1cccs1)c1ccc(Cl)cc1` (stereo not given in full): the AC50 was 5.01 µM (active).

In the case of `Cc1c(C(=O)O)nc(/C=C\C(=O)O)[nH]c1=O`, the activity, negative = inhibition was -3.36% [at 11.4 µM].

For the molecule `O=C1NCCN1Cc1ccccc1F`, the AC50 is 15.8 µM (active).

Take `CCOc1ccc2nc(NC(=O)c3ccc(S(=O)(=O)N4CCOCC4)cc3)sc2c1`: the “activity, negative = inhibition” value was -15%.

With `O=C(N/N=C/c1ccc(Cl)cc1Cl)Nc1ccccc1`, the “activity, negative = inhibition” value is -14%.

Turning to `COc1cccc(NC(=S)N(CCc2nc3cc(C)c(C)cc3[nH]2)Cc2cccnc2)c1`, the half-maximal activity concentration (AC50) is 2.51 µM (active).

As for `C/C(CCC(=O)OC[C@@H]1O[C@H](C#Cc2ccccc2)C=C[C@@H]1Oc1ccc(C)cc1)=N/OC[C@@H](O)[C@H]1O[C@H]2OC(C)(C)O[C@H]2[C@@H]1O`, the AC50 was 3.98 µM (active).

For the molecule `Cc1ccc2c(c1)[C@@H]1CN(C)CC[C@@H]1N2S(=O)(=O)c1ccc(F)cc1`, the AC50 was 2 µM (active).

For the molecule `CC(C)(CNC(=O)c1ccc([N+](=O)[O-])c(Cl)c1)CNC(=O)c1ccc([N+](=O)[O-])c(Cl)c1`, the AC50 was 8.91 µM (active).

For `CCOCCCNC(=O)CCS(=O)(=O)Cc1ccc(C)cc1`, the “activity, negative = inhibition” value is -15.2%.

Regarding `CCOC(=O)CSc1n[nH]c(NC(=O)c2cccc(C(F)(F)F)c2)n1`, the “activity, negative = inhibition” value was -5.41%.

`C[C@H](c1ccccc1)N1C(=O)[C@H]2[C@@H]3[C@H](O)[C@H](O)CC(=O)[C@H]3CC[C@H]2C1=O`: the activity, negative = inhibition was -18.1% [at 11.4 µM].

Take `CCc1nnc(NS(=O)(=O)c2ccc(N=Cc3c(C)[nH]n(-c4ccc(C)cc4)c3=O)cc2)s1`: the half-maximal activity concentration (AC50) was 22.4 µM (active).

Take `COc1ccccc1-c1cc(Nc2ccc(F)cc2)ncn1`: the “activity, negative = inhibition” value is -29.9%.

As for `COc1ccc(CSC2=C(C#N)C(=O)NC3(CCCCC3)S2)cc1`, the activity, negative = inhibition is -12.2% [at 11.4 µM].

`CC1(C)O[C@@H]2O[C@H]([C@H](O)CO/N=C3/[C@H]4O[C@@H]4[C@@H](O)[C@H]4[C@H]3CCn3c(=O)n(-c5ccccc5)c(=O)n34)[C@@H](O)[C@@H]2O1`: the activity, negative = inhibition was -8.83% [at 11.4 µM].

On to `CC(=C/c1ccccc1)/C=N/n1cnnc1`, for which the AC50 is 12.6 µM (active).

For `CN(Cc1ccco1)c1cc(-c2cccc(NS(C)(=O)=O)c2)ncn1`, the AC50 was 15.8 µM (active).

For `CO/N=C\[C@@H](C)[C@H](OCc1ccccc1)C(C)C`, the activity, negative = inhibition is 12.5% [at 11.4 µM].

As to `CCOC(=O)C1(C(=O)O)NC(=O)CC1c1ccccc1` (stereo not given), the “activity, negative = inhibition” value is 0.919%.

On to `O=C(c1ccco1)N1CCC[C@@]2(CCN(C(c3ccccc3)c3ccccc3)C2)C1`, for which the AC50 is 12.6 µM (active).

With `COc1ccc(-c2noc(N(C)CC(=O)Nc3cccc(C(F)(F)F)c3)n2)cc1`, the AC50 was 12.6 µM (active).

On to `COc1ccc2nc(C)cc(SCC(=O)NNC(=O)COc3ccccc3)c2c1`, for which the AC50 was 2.82 µM (active).

On to `O=C(O)Cn1ccnc1[N+](=O)[O-]`, for which the activity, negative = inhibition is 1.73% [at 11.4 µM].

As for `O=C(/C=C/c1cc2c(cc1Br)OCO2)NCc1ccc(Cl)cc1`, the half-maximal activity concentration (AC50) is 2.51 µM (active).

`CN(C)c1ncc2nc(-c3ccc(F)cc3)c(=O)n(C3CC3)c2n1`: the “activity, negative = inhibition” value was -4.1%.

As for `C[N+](C)(CCCOc1ccccc1)c1ccccc1`, the activity, negative = inhibition was -0.656% [at 25.6 µM].

On to `CCOC(=O)c1cc(CC)sc1NC(=O)c1cc(OCC)c(OCC)c(OCC)c1`, for which the AC50 is 22.4 µM (active).

With `Cc1ccc(C)c(CN2C(=O)C3CCCN3c3ccc(S(=O)(=O)N4CCOCC4)cc32)c1` (stereo not given), the AC50 is 11.2 µM (active).

On to `Nc1nnc(SCCOc2cccc(Br)c2)s1`, for which the AC50 was 12.6 µM (active).

As to `O=C(NC1CCCc2ccccc21)c1ccc(=O)[nH]c1` (stereo not given), the activity, negative = inhibition was 10.9% [at 2.29 µM].

On to `COc1ccc(NC(=O)c2ccc3c(=O)n(Cc4ccco4)c(=S)[nH]c3c2)c(OC)c1`, for which the “activity, negative = inhibition” value was -27%.

Consider `COc1ccc(-c2cc(-c3cc(F)ccc3O)[nH]n2)cc1OC`, for which the AC50 is 20 µM (active).

For the molecule `COc1ccc(CCNC(=O)C2CCN(S(=O)(=O)N3CC(C)CC(C)C3)CC2)cc1OC` (stereo not given), the AC50 is 7.08 µM (active).

Turning to `CCOC(=O)c1c(NC(=O)Cn2nc([N+](=O)[O-])c(Br)c2C)sc2c1CCC(C)C2` (stereo not given), the activity, negative = inhibition is -21.8% [at 2.29 µM].

As to `Cc1ccc(-c2nc3ncccn3c2NC(=O)C2CC2)cc1`, the “activity, negative = inhibition” value was -7.73%.

In the case of `NC(=O)c1ccc(-c2nc(-c3ccc4c(c3)OCO4)c(-c3ccccn3)[nH]2)cc1`, the concentration at half-maximal activity (AC50) was 10 µM (active).

Consider `Cc1ccc(C)c(NC(=S)N(CCc2nc3cc(C)c(C)cc3[nH]2)Cc2cccnc2)c1`, for which the AC50 is 2.51 µM (active).

Turning to `N#CCCn1c(=O)c(-c2ccc(Cl)cc2)nc2cnc(N3CCOCC3)nc21`, the “activity, negative = inhibition” value is -6.31%.

For `COc1ccccc1-c1cncnc1NCCc1cnc[nH]1`, the AC50 was 0.398 µM (active).

Take `COC(=O)CCSc1cc([N+](=O)[O-])cc2c1c(C1OCCS1)nn2-c1ccccc1` (stereo not given): the AC50 is 14.1 µM (active).

As to `Clc1ccc2c(NCCNC3CCCCC3)ccnc2c1`, the “activity, negative = inhibition” value is -5.83% [at 11.4 µM].

With `CCCC[C@@H]1C[C@H]1C(NC(=O)Cc1ccccc1)c1ccc(Cl)cc1` (stereo not given in full), the AC50 was 2.51 µM (active).

Take `CCn1cc(C(=O)N/N=C(/C)c2ccc(F)cc2)c(=O)c2cc(F)c(N3CCCC3)cc21`: the “activity, negative = inhibition” value is -9.03%.

As to `COc1ccccc1CNC(=O)C1CCN(S(=O)(=O)N2CC(C)CC(C)C2)CC1` (stereo not given), the AC50 is 11.2 µM (active).

Regarding `COc1ccc(OC)c(N(CC(=O)N2CCc3ccccc3C2)S(C)(=O)=O)c1`, the “activity, negative = inhibition” value was 7.06%.

Regarding `CN(C)CCCN1c2ccccc2C(C)(C)c2ccccc21`, the activity, negative = inhibition was -18.6% [at 11.4 µM].

Regarding `CCCNC(=O)OC[C@H]1O[C@@H](CCO/N=C\[C@@H](NS(=O)(=O)c2ccc(C)cc2)[C@H](C)/C=C\CC(=O)OC)C=C[C@@H]1Oc1ccc(OC)cc1`, the AC50 is 3.16 µM (active).

In general, AC50 refers to the concentration at which the activity in the assay is half-maximal.
